Assay results from ChEMBL document CHEMBL1961873, “Compounds: GSK PKIS; Assays: Nanosyn kinase panel” (2012).

Columns and labels:
[1] = target: Serine/threonine-protein kinase MARK2 (Homo sapiens) (UniProt Q7KZI7); settings: at 1 µM
[2] = target: PAS domain-containing serine/threonine-protein kinase (Homo sapiens) (UniProt Q96RG2); settings: at 0.1 µM
[3] = target: PAS domain-containing serine/threonine-protein kinase (Homo sapiens) (UniProt Q96RG2); settings: at 1 µM
[4] = target: Phosphorylase b kinase gamma catalytic chain, skeletal muscle/heart isoform (Homo sapiens) (UniProt Q16816); settings: at 0.1 µM
Phosphorylase b kinase gamma catalytic chain, skeletal muscle/heart isoform (Homo sapiens), sequence (Q16816 whole entry, looked up, canonical isoform): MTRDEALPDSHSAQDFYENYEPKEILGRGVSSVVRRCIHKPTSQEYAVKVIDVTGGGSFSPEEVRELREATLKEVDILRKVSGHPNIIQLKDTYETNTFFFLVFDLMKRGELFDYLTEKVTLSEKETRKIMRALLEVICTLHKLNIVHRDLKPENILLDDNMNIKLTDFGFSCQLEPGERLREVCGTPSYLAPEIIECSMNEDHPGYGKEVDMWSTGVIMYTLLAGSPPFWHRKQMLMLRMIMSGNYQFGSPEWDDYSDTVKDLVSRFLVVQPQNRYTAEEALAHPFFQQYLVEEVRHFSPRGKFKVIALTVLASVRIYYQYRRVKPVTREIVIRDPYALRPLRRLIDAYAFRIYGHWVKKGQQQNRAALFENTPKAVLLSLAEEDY

[5] = target: Phosphorylase b kinase gamma catalytic chain, skeletal muscle/heart isoform (Homo sapiens) (UniProt Q16816); settings: at 1 µM
[6] = target: T1, Phosphorylase b kinase gamma catalytic chain, liver/testis isoform (Homo sapiens) (UniProt P15735); settings: at 0.1 µM
T1 sequence (whole entry): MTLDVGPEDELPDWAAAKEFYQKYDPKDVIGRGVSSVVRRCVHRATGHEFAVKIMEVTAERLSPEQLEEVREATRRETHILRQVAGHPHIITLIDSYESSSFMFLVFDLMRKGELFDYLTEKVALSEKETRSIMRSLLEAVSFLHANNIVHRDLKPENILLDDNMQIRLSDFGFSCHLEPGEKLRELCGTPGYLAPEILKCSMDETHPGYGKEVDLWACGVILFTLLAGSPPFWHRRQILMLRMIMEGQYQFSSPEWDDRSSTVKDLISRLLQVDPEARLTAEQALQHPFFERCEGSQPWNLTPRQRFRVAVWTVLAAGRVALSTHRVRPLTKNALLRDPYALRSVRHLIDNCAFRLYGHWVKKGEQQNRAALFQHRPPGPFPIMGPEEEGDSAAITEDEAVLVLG

[7] = target: T1, Phosphorylase b kinase gamma catalytic chain, liver/testis isoform (Homo sapiens); settings: at 1 µM
[8] = target: Serine/threonine-protein kinase pim-1 (Homo sapiens) (UniProt P11309); settings: at 0.1 µM
[9] = target: Serine/threonine-protein kinase pim-1 (Homo sapiens) (UniProt P11309); settings: at 1 µM
[10] = target: Serine/threonine-protein kinase pim-2 (Homo sapiens) (UniProt Q9P1W9); settings: at 0.1 µM
Serine/threonine-protein kinase pim-2 (Homo sapiens), sequence (Q9P1W9 whole entry, looked up): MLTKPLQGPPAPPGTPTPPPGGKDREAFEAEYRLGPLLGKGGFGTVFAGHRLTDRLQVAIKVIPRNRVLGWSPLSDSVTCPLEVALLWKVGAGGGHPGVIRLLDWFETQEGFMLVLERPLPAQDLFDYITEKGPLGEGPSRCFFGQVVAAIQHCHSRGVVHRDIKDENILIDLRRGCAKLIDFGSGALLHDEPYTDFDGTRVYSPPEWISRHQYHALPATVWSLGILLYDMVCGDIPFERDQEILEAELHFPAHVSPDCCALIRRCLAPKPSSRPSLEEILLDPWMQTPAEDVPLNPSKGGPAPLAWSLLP

[11] = target: Serine/threonine-protein kinase pim-2 (Homo sapiens) (UniProt Q9P1W9); settings: at 1 µM
[12] = target: Serine/threonine-protein kinase pim-3 (Homo sapiens) (UniProt Q86V86); settings: at 0.1 µM
[13] = target: Serine/threonine-protein kinase pim-3 (Homo sapiens) (UniProt Q86V86); settings: at 1 µM
[14] = target: T2, MAP kinase-activated protein kinase 5 (Homo sapiens) (UniProt Q8IW41); settings: at 0.1 µM
T2 sequence (whole entry): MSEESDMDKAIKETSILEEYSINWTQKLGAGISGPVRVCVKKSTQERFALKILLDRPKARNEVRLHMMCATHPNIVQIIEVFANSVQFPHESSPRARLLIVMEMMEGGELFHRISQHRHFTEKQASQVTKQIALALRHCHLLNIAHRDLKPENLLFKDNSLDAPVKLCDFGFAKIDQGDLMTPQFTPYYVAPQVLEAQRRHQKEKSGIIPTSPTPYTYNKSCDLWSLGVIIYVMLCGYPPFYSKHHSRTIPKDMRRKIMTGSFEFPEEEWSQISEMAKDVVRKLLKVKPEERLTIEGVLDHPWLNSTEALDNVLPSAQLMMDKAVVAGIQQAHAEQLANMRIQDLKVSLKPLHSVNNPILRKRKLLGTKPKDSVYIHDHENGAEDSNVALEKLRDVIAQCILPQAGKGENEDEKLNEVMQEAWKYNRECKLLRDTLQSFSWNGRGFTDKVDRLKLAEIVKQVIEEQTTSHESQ

[15] = target: T2, MAP kinase-activated protein kinase 5 (Homo sapiens); settings: at 1 µM
[16] = target: Serine/threonine-protein kinase SIK1 (Homo sapiens) (UniProt P57059); settings: at 0.1 µM
Serine/threonine-protein kinase SIK1 (Homo sapiens), sequence (P57059 whole entry): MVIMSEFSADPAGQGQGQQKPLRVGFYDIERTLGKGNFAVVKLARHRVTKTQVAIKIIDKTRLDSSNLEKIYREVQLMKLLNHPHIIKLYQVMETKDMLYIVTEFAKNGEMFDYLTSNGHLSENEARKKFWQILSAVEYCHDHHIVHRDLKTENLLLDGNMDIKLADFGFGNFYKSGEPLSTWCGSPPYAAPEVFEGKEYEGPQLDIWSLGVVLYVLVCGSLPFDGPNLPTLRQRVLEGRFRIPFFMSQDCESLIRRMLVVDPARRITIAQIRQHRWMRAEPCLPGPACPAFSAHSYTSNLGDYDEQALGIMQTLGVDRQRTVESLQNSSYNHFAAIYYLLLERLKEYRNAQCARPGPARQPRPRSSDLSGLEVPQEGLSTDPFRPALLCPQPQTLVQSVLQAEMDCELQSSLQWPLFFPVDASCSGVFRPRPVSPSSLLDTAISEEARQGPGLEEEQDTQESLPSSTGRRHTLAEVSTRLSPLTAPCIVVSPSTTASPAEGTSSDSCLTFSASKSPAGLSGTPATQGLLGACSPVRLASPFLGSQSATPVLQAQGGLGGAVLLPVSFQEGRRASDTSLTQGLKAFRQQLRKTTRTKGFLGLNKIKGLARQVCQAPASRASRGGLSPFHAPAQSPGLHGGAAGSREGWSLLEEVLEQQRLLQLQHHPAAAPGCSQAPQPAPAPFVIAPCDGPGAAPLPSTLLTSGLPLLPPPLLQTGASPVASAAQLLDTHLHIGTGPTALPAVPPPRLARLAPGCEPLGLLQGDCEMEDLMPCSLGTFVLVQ

[17] = target: Serine/threonine-protein kinase SIK1 (Homo sapiens) (UniProt P57059); settings: at 1 µM
[18] = target: Serine/threonine-protein kinase SIK2 (Homo sapiens) (UniProt Q9H0K1); settings: at 0.1 µM
Serine/threonine-protein kinase SIK2 (Homo sapiens), sequence (Q9H0K1 whole entry, looked up): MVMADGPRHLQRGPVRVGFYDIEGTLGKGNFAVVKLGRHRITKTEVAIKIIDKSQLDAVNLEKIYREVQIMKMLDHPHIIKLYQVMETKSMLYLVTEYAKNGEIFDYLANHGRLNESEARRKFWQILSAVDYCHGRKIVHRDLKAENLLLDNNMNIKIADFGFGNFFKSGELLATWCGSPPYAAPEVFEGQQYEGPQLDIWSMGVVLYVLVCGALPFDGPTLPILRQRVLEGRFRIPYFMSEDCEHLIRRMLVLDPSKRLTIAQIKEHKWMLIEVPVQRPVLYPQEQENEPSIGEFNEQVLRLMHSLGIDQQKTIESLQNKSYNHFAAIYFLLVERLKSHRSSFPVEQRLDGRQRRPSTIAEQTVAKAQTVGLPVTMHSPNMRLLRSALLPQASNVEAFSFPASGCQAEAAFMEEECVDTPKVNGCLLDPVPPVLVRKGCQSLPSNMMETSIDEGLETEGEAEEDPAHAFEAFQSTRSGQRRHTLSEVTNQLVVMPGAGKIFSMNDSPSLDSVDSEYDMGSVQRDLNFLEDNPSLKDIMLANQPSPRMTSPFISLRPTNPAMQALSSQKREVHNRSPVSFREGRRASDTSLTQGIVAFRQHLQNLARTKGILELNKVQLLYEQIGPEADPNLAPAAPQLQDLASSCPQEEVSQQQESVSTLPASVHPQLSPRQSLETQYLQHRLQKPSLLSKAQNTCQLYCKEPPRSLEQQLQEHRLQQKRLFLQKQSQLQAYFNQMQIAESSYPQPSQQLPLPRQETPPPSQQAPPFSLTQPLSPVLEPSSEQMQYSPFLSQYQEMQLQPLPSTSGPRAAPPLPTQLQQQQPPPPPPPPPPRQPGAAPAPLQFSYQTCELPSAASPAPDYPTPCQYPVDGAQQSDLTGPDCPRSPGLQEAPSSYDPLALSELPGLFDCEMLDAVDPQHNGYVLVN

[19] = target: Serine/threonine-protein kinase SIK2 (Homo sapiens) (UniProt Q9H0K1); settings: at 1 µM
[20] = target: T3, Serine/threonine-protein kinase TBK1 (Homo sapiens) (UniProt Q9UHD2); settings: at 0.1 µM;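 further: values are the mean TBK1 inhibition, taken from the GSK PKIS screening data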
T3 sequence (whole entry): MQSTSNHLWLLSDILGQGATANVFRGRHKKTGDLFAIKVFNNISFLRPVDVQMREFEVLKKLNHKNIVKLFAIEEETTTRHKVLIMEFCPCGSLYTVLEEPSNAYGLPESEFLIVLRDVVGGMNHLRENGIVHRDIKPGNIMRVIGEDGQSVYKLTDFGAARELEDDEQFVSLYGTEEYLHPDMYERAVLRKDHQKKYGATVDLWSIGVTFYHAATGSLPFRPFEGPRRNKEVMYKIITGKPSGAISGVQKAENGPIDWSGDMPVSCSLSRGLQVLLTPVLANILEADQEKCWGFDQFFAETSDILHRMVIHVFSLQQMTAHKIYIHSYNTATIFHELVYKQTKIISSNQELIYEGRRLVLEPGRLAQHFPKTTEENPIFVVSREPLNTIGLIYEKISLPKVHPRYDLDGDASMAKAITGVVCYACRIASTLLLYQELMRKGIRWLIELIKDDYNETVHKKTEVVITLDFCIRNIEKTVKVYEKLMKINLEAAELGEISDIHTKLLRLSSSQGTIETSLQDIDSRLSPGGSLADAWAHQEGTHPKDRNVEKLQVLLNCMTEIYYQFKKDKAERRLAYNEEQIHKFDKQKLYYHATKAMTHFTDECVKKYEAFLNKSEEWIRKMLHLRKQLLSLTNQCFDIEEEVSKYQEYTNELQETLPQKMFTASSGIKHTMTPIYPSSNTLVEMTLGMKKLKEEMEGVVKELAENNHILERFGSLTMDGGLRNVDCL

PAS domain-containing serine/threonine-protein kinase (Homo sapiens), sequence (Q96RG2 whole entry, the tested form may be a part, canonical isoform): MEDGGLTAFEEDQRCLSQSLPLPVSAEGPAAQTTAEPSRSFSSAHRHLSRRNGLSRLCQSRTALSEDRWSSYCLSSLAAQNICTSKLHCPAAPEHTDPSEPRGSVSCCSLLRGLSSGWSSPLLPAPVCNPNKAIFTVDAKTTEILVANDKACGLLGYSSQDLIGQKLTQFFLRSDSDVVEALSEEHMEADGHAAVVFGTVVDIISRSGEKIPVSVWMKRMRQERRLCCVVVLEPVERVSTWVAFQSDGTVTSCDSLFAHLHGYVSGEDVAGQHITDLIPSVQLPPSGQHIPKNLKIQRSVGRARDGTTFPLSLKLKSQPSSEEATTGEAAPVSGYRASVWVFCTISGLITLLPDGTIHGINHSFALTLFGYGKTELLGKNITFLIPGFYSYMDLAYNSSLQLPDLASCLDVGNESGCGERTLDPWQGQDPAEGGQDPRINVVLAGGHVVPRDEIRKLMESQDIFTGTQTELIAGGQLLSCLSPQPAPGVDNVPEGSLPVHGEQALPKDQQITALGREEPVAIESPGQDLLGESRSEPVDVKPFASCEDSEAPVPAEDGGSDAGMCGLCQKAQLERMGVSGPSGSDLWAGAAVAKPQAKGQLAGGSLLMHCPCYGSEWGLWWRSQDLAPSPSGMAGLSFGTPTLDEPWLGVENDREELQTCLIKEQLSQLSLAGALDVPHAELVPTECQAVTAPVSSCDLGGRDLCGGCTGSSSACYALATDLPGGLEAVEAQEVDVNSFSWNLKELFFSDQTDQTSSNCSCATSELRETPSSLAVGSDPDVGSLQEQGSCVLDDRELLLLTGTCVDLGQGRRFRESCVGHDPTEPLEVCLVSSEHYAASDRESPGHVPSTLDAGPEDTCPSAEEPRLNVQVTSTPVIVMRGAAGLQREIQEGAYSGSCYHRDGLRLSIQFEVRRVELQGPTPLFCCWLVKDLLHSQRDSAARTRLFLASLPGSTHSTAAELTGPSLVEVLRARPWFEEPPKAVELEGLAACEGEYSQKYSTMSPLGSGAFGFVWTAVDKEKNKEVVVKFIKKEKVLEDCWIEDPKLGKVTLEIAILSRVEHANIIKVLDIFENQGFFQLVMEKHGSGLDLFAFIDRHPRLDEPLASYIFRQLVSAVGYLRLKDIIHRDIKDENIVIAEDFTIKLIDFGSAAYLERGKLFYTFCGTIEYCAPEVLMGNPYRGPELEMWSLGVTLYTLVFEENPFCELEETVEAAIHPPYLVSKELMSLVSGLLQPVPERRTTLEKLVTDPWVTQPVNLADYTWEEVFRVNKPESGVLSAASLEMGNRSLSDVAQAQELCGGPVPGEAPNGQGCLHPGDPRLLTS
Serine/threonine-protein kinase MARK2 (Homo sapiens), sequence (Q7KZI7 whole entry, the tested form may be a part): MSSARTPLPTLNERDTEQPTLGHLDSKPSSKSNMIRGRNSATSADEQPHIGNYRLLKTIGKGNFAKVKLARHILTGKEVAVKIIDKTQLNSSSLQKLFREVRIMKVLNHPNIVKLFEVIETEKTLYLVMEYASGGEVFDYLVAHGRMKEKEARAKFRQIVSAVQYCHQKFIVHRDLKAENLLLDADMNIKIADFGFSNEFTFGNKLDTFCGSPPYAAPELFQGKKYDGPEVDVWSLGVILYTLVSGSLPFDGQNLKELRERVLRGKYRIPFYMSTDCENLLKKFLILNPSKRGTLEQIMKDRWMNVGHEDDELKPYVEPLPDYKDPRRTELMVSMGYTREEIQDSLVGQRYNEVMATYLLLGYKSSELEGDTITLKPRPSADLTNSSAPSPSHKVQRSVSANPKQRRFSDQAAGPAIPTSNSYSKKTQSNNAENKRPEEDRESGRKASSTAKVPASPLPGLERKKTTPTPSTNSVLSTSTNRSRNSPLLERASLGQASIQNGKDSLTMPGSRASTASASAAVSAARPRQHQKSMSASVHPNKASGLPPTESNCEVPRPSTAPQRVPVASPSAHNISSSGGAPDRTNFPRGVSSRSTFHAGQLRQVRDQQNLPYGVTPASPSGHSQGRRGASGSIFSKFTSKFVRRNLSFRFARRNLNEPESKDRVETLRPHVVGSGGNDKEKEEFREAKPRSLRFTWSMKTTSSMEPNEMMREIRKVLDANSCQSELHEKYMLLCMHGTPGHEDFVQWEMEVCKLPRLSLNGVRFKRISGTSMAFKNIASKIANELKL

SMILES: COc1ccc(COc2ccc(Cc3cnc(N)nc3N)cc2OC)cc1
- inhibition [1]: 3.13%
- inhibition [2]: 1.77%
- inhibition [3]: 0.54%
- inhibition [4]: -0.96%
- inhibition [5]: 1.56%
- inhibition [6]: 1.58%
- inhibition [7]: -1.66%
- inhibition [8]: 1.34%
- inhibition [9]: 0.49%
- inhibition [10]: 2.71%
- inhibition [11]: 3.29%
- inhibition [12]: 2.12%
- inhibition [13]: 0.23%
- inhibition [14]: -0.2%
- inhibition [15]: -1.74%
- inhibition [16]: -2.62%
- inhibition [17]: 2.92%
- inhibition [18]: -5.52%
- inhibition [19]: -1.07%
- inhibition [20]: 2.12%

SMILES: COc1cc(C=NNc2ncnc3c2cnn3-c2ccccc2)ccc1O
- inhibition [1]: 6.47%
- inhibition [2]: 0.58%
- inhibition [3]: -3.11%
- inhibition [4]: 2.48%
- inhibition [5]: 11.3%
- inhibition [6]: 3.34%
- inhibition [7]: 2%
- inhibition [8]: 1.39%
- inhibition [9]: 1.57%
- inhibition [10]: -0.02%
- inhibition [11]: 2.11%
- inhibition [12]: -0.48%
- inhibition [13]: -0.21%
- inhibition [14]: 0.22%
- inhibition [15]: -0.53%
- inhibition [16]: 5.32%
- inhibition [17]: 18.5%
- inhibition [18]: 7.72%
- inhibition [19]: 20.4%
- inhibition [20]: 3.55%

SMILES: CS(=O)(=O)CCNCc1ccc(-c2ccc3ncnc(Nc4ccc(OCc5cccc(F)c5)c(C(F)(F)F)c4)c3c2)o1
- inhibition [1]: -0.27%
- inhibition [2]: -0.62%
- inhibition [3]: 0.4%
- inhibition [4]: 5.41%
- inhibition [5]: 4.1%
- inhibition [6]: 4.72%
- inhibition [7]: 4.64%
- inhibition [8]: 1.03%
- inhibition [9]: 1.08%
- inhibition [10]: 0.19%
- inhibition [11]: 0.66%
- inhibition [12]: 0.74%
- inhibition [13]: 0.16%
- inhibition [14]: 1.63%
- inhibition [15]: 2.16%
- inhibition [16]: 0.39%
- inhibition [17]: 9.67%
- inhibition [18]: 2.19%
- inhibition [19]: 10.8%
- inhibition [20]: 1.68%

SMILES: COc1ccc(-c2nn3ncccc3c2-c2ccnc(Nc3ccc(Cl)c(C(F)(F)F)c3)n2)cc1
- inhibition [1]: -0.83%
- inhibition [2]: 0.24%
- inhibition [3]: 2.12%
- inhibition [4]: 3.41%
- inhibition [5]: 5.53%
- inhibition [6]: 2.13%
- inhibition [7]: 5.41%
- inhibition [8]: 0.1%
- inhibition [9]: 0.37%
- inhibition [10]: 0.12%
- inhibition [11]: 0.14%
- inhibition [12]: 1.02%
- inhibition [13]: 2.53%
- inhibition [14]: 1.42%
- inhibition [15]: 1.91%
- inhibition [16]: 2.76%
- inhibition [17]: 5.43%
- inhibition [18]: 5.44%
- inhibition [19]: 1.72%
- inhibition [20]: 0.22%

SMILES: Nc1nc(-c2ccc3c(c2)C(=Cc2cc(Br)c(O)c(Br)c2)C(=O)N3)cs1
- inhibition [1]: 0.67%
- inhibition [2]: -0.9%
- inhibition [3]: -1.85%
- inhibition [4]: 3.78%
- inhibition [5]: 5.21%
- inhibition [6]: -3.21%
- inhibition [7]: -2.57%
- inhibition [8]: 3.74%
- inhibition [9]: 25.6%
- inhibition [10]: 10.8%
- inhibition [11]: 50.1%
- inhibition [12]: 5.73%
- inhibition [13]: 42.7%
- inhibition [14]: -1.39%
- inhibition [15]: -0.3%
- inhibition [17]: -3.45%
- inhibition [19]: -0.64%
- inhibition [20]: 0.67%

SMILES: Cc1nnc(-c2ccc(C)c(-c3ccc(C(=O)Nc4cccc(C#N)c4)cc3)c2)o1
- inhibition [1]: 0.87%
- inhibition [2]: 0.45%
- inhibition [3]: 4.14%
- inhibition [4]: 2.07%
- inhibition [5]: 6.42%
- inhibition [6]: 2.78%
- inhibition [7]: 4.43%
- inhibition [8]: -0.05%
- inhibition [9]: 0.66%
- inhibition [10]: 0.29%
- inhibition [11]: 0.22%
- inhibition [12]: 0.95%
- inhibition [13]: 2.47%
- inhibition [14]: 0.95%
- inhibition [15]: 0.82%
- inhibition [16]: 3.54%
- inhibition [17]: 4.65%
- inhibition [18]: 4.14%
- inhibition [19]: 3.76%
- inhibition [20]: 5.08%

SMILES: COc1cc2ncn(-c3cc(OCc4ccccc4C(F)(F)F)c(C(N)=O)s3)c2cc1OC
- inhibition [1]: 12.2%
- inhibition [2]: -0.15%
- inhibition [3]: 0.3%
- inhibition [4]: 6.17%
- inhibition [5]: 8.75%
- inhibition [6]: 5.36%
- inhibition [7]: 6.56%
- inhibition [8]: -0.79%
- inhibition [9]: 2.8%
- inhibition [10]: -3.6%
- inhibition [11]: -2.85%
- inhibition [12]: -0.3%
- inhibition [13]: 5.54%
- inhibition [14]: 1.22%
- inhibition [15]: 2.23%
- inhibition [16]: 9.96%
- inhibition [17]: 56.6%
- inhibition [18]: 5.82%
- inhibition [19]: 35.4%
- inhibition [20]: 3.59%
